These results are taken from PubChem BioAssay AID2669 (National Center for Advancing Translational Sciences (NCATS), 2010).

The structures appear in SMILES notation. Results filed as inconclusive are left out. Unmarked numbers belong to inactive results. The source made the active and inactive calls. The call rests on the fitted dose curve; in most records, active means well fitted inhibition curve with a large enough effect; inconclusive means small, poorly fitted or top-dose-only effect, or effect the other way; inactive means flat fitted curve, though single readings scatter.

The nature of the experiment: qHTS Assay Multiplex Screening to Identify Dual Action Probes in a Cell Model of Huntington: Cytoprotection (Protease relase). The conditions noted are these: PC12 HttQ103 cells, Cytotox-Glo protease release, 40 h; series mostly up to 46.1 µM; activity change, negative = inhibition: at the top concentration. Put shortly:
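Inducible PC12 line expressing HTT exon 1 (Q103)-GFP, induced with 100 nM tebufenozide (final) and treated with compounds. Cytoprotection read as released protease activity by Cytotox-Glo luminescence.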
In general terms: Quantitative high-throughput screening tests each substance at several concentrations.
`O=C(CNc1ccc(Oc2ccccc2)cc1)N1CCOCC1`: the Potency was 14.1 µM (active).
On the same count and under the same terms, the figure for `O=C(NCc1ccco1)c1cc2ccc(O)cc2oc1=O` is 2.82 µM (active).
On the same count and under the same terms, the same measure for `CC(=O)c1cccc(-c2csc3ncnc(Sc4nnnn4C)c23)c1`: 7.08 µM (active).
For the molecule `O=c1c2ccccc2nnn1CSc1ncnc2ccccc12`, the “activity change, negative = inhibition” value is -15.1%.
With `CS(=O)(=O)c1ccc([C@H](O)[C@H](CO)NC(=O)C(Cl)Cl)cc1`, the “activity change, negative = inhibition” value is -5.82%.
The same measure, in the same setting: the figure for `CCc1nc(SCC(=O)N2CCCC2)c2ccccc2n1` is -6.46%; for `O=C(O)c1cc(=O)c2ccc(Cl)cc2[nH]1` it is -5.11%; for `CC(=O)Nc1ccc(S(=O)(=O)N2CCSC2c2ccccc2)cc1` (configuration not stated) it is 0.578%.
On to `CC(C(=O)O)c1ccc(CC2CCCC2=O)cc1` (configuration not stated), for which the “activity change, negative = inhibition” value is -16.1%.
For the molecule `Fc1ccc(N2CCN(c3ncnc4nc[nH]c34)CC2)cc1`, the Potency is 4.47 µM (active).
Same read-out and setting: the same measure for `Cn1nnnc1Sc1ncnc2scc(-c3ccc4c(c3)OCO4)c12`: 10 µM (active); for `COc1ccc2cc3cc(C(=O)NCc4ccco4)oc3nc2c1`: 1 µM (active).
Turning to `c1csc(-c2cn3c(n2)SCC3)c1`, the “activity change, negative = inhibition” value is -24.7%.
Turning to `CCC(=O)OCCCCCCOc1ccc(C(=O)O)cc1`, the Potency is 0.891 µM (active).
For `CCc1nc(SCC(=O)Nc2nc3c(s2)CCCC3)c2ccccc2n1`, the “activity change, negative = inhibition” value is -52.8%.
For the molecule `Cn1nnnc1Sc1ncnc2scc(-c3ccc(C(F)(F)F)cc3)c12`, the Potency is 12.6 µM (active).
In the case of `Cn1nnnc1Sc1ncnc2scc(-c3ccc(F)cc3)c12`, the Potency was 15.8 µM (active).
Consider `Cn1nnnc1Sc1ncnc2scc(-c3ccc4ccccc4c3)c12`, for which the Potency was 10 µM (active).
On to `COc1c(F)c(F)c(C(=O)Nc2ccc3oc(-c4ccncc4)nc3c2)c(F)c1F`, for which the “activity change, negative = inhibition” value was -1.81%.
Turning to `NC(=O)c1sc2nc3c(c(-c4cccs4)c2c1N)CCCCC3`, the “activity change, negative = inhibition” value was -6.49%.
Still for that read-out and setting: the figure for `O=C(NCN1C(=O)C2C3C=CC(C3)C2C1=O)Nc1ccccn1` (configuration not stated) is -2.64%.
As for `C=CS(=O)(=O)c1ccc(Oc2ccc(S(=O)(=O)C=C)cc2)cc1`, the Potency is 10 µM (active).
